For experiment [1], the target named is Albumin (Bos taurus) (UniProt P02769). Description: compounds binding labelled BSA control protein – biochemical, small-molecule microarray, Alexa647 label, 635/667 nm fluorescence, artefact control for SMM control protein annotation, profiling panel (AID 1118).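 Also: score merges 667 nm emission intensity and signal-to-noise per printed compound spot.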 The conditions noted are these: BSA-A647 binding, fluorescence 635 nm, higher = more signal.
Experiment [2] can be described thus: probe aXIP binding to arrayed compounds – biochemical, NeuroSMM set, 635/667 nm fluorescence, primary screen (AID 1119).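 Also: probe is the protein aXip251-270 applied at 1 µg/mL to compound-printed slides; binding of probe to printed compounds measured as 667 nm fluorescence plus signal to noise.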 The conditions noted are these: small-molecule microarray, higher = more signal, called active from +8 up or from −8 down.
Experiment [3] in a line: probe aNOTCH3 binding on compound microarray – biochemical, small-molecule microarray, 635/667 nm fluorescence, primary screen (AID 1120).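 Also: probe is a biotin-tagged antibody raised against NOTCH3 rather than NOTCH3 protein; score merges spot fluorescence near 667 nm with spot signal to noise.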 The following applies: higher = more signal.
The nature of experiment [4]: probe aNOTCH2 binding on compound microarray – biochemical, small-molecule microarray, 635/667 nm fluorescence, primary screen (AID 1121).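 Also: score merges feature fluorescence read at 667 nm with its signal to noise.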 The conditions noted are these: higher = more signal.
Experiment [5] concerns the target Carbonic anhydrase 2 (Homo sapiens) (UniProt P00918). As to the kind of experiment: compounds binding carbonic anhydrase 2 – biochemical, small-molecule microarray, Alexa647-labelled CAII, profiling panel (AID 1122). The conditions noted are these: CAII-A647 binding fluorescence, higher = more signal.
Experiment [6] in a line: COS7 lysate on small-molecule microarray, probe aHis, 635 nm (AID 1123).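 Also: z-score combines 667nm fluorescence intensity with signal-to-noise per printed compound spot.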 The following applies: COS7 cell lysate, fluorescence, higher = more signal.
Experiment [7] can be described thus: probe aLAP1 signal on lysate-treated microarray – cell lysate, small-molecule microarray, COS7 lysate, primary screen (AID 1124).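 Also: lysate comes from COS7 cells expressing LAP1 and is applied at 0.3 µg/mL; score merges spot fluorescence near 667 nm with signal-to-noise over triplicate slides.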 The conditions noted are these: probe aLAP1, fluorescence, higher = more signal.
For experiment [8], the system named is Sam68 (KHDRBS1). As to the kind of experiment: compounds binding KHDRBS1 protein – biochemical, small-molecule microarray, 635 nm fluorescence, primary screen (AID 1125).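 Also: score merges 667 nm channel intensity with signal to noise over triplicate slides.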 The following applies: higher = more signal.
The test system of experiment [9] is Chordin-like protein 2 (CHRDL2). As to the kind of experiment: compounds binding chordin-like 2 – biochemical, small-molecule microarray, 635 nm fluorescence, primary screen (AID 1126).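 Also: printed compound slides probed with Chrdl2 protein at 4 µg/mL for 1 h at 4 C; score merges 667 nm emission intensity with signal to noise over three replicate slides.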 The conditions noted are these: fluorescence 635 nm, higher = more signal.
Experiment [10] concerns the target Concanavalin-A (Canavalia ensiformis) (UniProt P02866). Description: compounds binding concanavalin A lectin – biochemical, small-molecule microarray, Alexa647 label, 635 nm, artefact control for SMM control protein annotation, primary screen (AID 1127).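 Also: z combines 667 nm emission intensity with signal-to-noise across three replicate slides.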 The conditions noted are these: ConA-A647 binding fluorescence, higher = more signal.
Experiment [11] in a line: compounds binding Alexa647 anti-His antibody – biochemical, small-molecule microarray, 635 nm fluorescence, artefact control for SMM control protein annotation, primary screen (AID 1128).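 Also: score merges feature fluorescence with signal-to-noise for each printed compound spot.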 The conditions noted are these: higher = more signal.
Experiment [12] has as its system Human papillomavirus type 1a E7 protein (residues 1-88). As to the kind of experiment: HPV1a E7 small-molecule binders, primary screen, biochemical, small-molecule microarray, residues 1-88, 635 nm (AID 1129). The conditions noted are these: small-molecule microarray binding, fluorescence 635 nm; higher = more signal.
For experiment [13], the target named is Focal adhesion kinase 1 (Homo sapiens) (UniProt Q05397). As to the kind of experiment: PTK2 protein binding on printed compound slides – biochemical, small-molecule microarray, 635/667 nm fluorescence, BSA, DTT, primary screen (AID 1130).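 Also: composite of spot emission at 667 nm and signal to noise over triplicate slides.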 The conditions noted are these: 635 nm fluorescence, higher = more signal.
The test system of experiment [14] is Fibrinogen (Alexa647-labelled). Description: Alexa647-fibrinogen binding to printed small molecules – biochemical, small-molecule microarray, 635/667 nm fluorescence, artefact control for SMM control-protein annotation, profiling panel (AID 1131).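 Also: z-score merges 667 nm fluorescence with per-spot signal-to-noise over triplicate slides.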 The conditions noted are these: fibrinogen-A647 binding fluorescence, higher = more signal.
Experiment [15] deals with Follistatin (Homo sapiens) (UniProt P19883). Description: FST protein binding to printed compounds – biochemical, small-molecule microarray, 635/667 nm fluorescence, primary screen (AID 1132). The following applies: 635 nm fluorescence, higher = more signal.
In experiment [16] the target is Fibroblast growth factor 2 (Homo sapiens) (UniProt P09038). Description: basic fibroblast growth factor binding to printed compounds – biochemical, small-molecule microarray, 635/667 nm fluorescence, primary screen (AID 1133). The conditions noted are these: FGF2, fluorescence 635/667, higher = more signal.
Experiment [17] is described as follows: JC-1 mitochondrial potential readout, lung cancer cells – cell-based, A549, JC-1 fluorescence, basal, 24 h, 100 nL, profiling panel (AID 1138).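 Also: A549 lung adenocarcinoma cells under basal conditions with no added stimulus; test concentration not given here.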 The conditions noted are these: higher = more signal.
Experiment [18] concerns Lefty1. Description: Lefty1 protein binding to printed compounds – biochemical, small-molecule microarray, 635/667 nm fluorescence, primary screen (AID 1139). The conditions noted are these: fluorescence 635/667, higher = more signal.
Experiment [19] concerns wheat germ agglutinin (Triticum aestivum), Alexa647-labelled. Description: Alexa647-WGA lectin binding to printed small molecules – biochemical, small-molecule microarray, 635/667 nm fluorescence, artefact control for SMM control-protein annotation, profiling panel (AID 1140).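 Also: score merges 667 nm feature emission with signal to noise over triplicate slides.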 The following applies: WGA-A647 binding, 635 nm fluorescence, higher = more signal.
Experiment [20] addresses Luciferin 4-monooxygenase (Photinus pyralis) (UniProt P08659). Description: inhibition of purified Photinus pyralis luciferase – biochemical, luminescence, purified enzyme, 2006 set, primary screen (AID 1141).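 Also: cell-free assay with purified firefly luciferase at 100 ng per well in PBS; test concentration not given here.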 The following applies: purified firefly luciferase, SteadyGlo luminescence, 30 min; higher = more signal, called active from +8 up or from −8 down.

Calls of active or inactive are those of the source.

Sequence of Luciferin 4-monooxygenase (Photinus pyralis) (P08659 whole entry, looked up): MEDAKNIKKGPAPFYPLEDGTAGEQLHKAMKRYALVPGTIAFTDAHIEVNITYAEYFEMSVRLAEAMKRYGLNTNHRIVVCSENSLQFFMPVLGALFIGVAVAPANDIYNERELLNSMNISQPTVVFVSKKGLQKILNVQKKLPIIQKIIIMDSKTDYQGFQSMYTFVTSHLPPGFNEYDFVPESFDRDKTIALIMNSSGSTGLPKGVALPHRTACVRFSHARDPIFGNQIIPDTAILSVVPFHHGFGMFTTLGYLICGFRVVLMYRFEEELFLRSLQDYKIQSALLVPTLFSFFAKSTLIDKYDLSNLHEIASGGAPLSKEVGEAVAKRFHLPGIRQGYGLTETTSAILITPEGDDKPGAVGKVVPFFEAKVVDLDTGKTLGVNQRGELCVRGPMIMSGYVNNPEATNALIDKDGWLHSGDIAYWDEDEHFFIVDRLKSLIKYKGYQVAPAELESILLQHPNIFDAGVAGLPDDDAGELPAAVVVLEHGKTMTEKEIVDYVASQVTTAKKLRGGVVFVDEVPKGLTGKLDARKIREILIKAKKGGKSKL
Sequence of Follistatin (Homo sapiens) (P19883 whole entry, looked up): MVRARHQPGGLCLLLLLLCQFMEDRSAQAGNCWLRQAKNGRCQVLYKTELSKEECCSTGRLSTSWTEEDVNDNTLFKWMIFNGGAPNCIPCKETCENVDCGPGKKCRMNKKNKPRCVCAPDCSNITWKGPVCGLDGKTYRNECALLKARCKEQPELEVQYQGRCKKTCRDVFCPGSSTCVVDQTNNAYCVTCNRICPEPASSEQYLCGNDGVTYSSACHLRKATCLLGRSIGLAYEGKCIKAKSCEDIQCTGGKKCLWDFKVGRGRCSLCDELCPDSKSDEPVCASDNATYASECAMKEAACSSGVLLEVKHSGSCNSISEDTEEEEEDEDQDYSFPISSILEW
Sequence of Albumin (Bos taurus) (P02769 whole entry, looked up): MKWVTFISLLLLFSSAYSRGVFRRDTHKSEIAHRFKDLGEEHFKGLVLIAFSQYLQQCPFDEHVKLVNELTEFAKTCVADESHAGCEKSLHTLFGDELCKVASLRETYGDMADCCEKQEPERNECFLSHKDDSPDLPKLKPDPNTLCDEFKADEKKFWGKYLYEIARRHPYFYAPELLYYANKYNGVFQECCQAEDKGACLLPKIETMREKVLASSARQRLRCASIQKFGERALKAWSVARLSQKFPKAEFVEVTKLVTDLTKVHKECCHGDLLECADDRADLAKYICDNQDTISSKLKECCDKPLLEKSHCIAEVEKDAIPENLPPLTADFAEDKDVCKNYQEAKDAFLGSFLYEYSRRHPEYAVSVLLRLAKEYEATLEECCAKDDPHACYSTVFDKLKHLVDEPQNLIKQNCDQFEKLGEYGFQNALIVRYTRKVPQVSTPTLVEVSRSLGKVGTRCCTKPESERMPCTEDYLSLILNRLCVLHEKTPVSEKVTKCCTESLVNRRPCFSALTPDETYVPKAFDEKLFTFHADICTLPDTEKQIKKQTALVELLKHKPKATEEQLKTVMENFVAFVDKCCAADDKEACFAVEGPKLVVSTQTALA
Sequence of Focal adhesion kinase 1 (Homo sapiens) (Q05397 whole entry, looked up): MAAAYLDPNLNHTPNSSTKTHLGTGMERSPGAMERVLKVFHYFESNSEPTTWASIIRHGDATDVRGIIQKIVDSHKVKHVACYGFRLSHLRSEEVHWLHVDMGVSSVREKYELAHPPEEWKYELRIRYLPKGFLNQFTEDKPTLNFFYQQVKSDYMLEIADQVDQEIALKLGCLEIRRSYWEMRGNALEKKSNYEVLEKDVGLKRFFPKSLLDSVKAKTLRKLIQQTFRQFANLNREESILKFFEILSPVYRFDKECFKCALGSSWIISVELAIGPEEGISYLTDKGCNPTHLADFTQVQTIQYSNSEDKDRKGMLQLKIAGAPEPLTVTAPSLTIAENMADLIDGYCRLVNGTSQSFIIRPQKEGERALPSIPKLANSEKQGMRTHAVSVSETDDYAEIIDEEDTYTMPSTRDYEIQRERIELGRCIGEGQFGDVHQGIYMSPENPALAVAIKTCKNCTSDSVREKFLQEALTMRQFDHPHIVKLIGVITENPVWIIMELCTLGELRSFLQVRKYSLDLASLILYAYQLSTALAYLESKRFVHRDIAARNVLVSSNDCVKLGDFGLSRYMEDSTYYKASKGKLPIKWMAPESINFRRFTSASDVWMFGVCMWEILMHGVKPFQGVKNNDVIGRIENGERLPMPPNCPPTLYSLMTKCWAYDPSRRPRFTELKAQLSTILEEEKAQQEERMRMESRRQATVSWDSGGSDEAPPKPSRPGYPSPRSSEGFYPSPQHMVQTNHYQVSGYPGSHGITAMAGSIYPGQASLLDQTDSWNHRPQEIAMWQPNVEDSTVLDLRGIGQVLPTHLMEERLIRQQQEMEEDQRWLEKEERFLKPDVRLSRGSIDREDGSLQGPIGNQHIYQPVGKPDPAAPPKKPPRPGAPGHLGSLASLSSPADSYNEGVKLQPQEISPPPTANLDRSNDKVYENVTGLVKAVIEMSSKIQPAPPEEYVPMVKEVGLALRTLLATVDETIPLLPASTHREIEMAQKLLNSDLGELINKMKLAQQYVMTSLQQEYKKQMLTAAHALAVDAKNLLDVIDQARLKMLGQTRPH
Sequence of Fibroblast growth factor 2 (Homo sapiens) (P09038 whole entry, looked up): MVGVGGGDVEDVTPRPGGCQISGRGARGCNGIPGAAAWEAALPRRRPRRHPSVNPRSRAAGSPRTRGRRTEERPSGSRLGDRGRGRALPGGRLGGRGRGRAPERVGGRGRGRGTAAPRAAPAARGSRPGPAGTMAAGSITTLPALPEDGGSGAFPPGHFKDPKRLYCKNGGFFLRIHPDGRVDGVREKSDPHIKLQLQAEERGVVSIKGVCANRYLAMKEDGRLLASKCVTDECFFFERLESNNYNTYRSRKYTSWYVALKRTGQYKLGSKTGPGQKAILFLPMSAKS
Sequence of Concanavalin-A (Canavalia ensiformis) (P02866 whole entry, looked up): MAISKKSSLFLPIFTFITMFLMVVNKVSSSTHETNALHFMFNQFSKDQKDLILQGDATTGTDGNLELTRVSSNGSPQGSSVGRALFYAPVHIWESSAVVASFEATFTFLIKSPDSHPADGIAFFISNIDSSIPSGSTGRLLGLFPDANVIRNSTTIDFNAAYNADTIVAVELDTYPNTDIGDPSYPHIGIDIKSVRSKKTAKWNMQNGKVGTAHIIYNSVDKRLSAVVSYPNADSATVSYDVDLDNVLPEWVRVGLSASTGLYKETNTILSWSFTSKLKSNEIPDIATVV

Consider `C=CCOC(=O)[C@H]1[C@@H]2C(=O)O[C@@H](c3ccccc3)[C@@H](c3ccccc3)N2[C@@H](c2ccc(OCCOC(=O)[C@H]3C[C@H]4C(=O)NCC(=O)N4[C@H]3c3cccc(OCCO)c3)cc2)[C@]12C(=O)Nc1ccc(I)cc12`, for which the composite z-score in [1] was -0.0037; in [3], 0.138; in experiment [4] it was -0.125; in experiment [5] it was 0.567; in experiment [6], 2.2; in [7], 0.692. In addition, the composite z-score stood at 1.29 in experiment [8]; 0.866 in experiment [9]; 1.14 in experiment [10]; 0.844 in experiment [11]; 1.06 in [12]; 0.835 in experiment [13]. For the same compound, the composite z-score in experiment [14] amounted to 0.494; in [15], 1.41; in [16] it was 1.37; in experiment [18], 1.5; in experiment [19] it was 0.288. Further, in experiment [2], the composite Z-score was 0.642 (inactive). Moreover, the z-score was -0.715 in experiment [17] and -0.919 (inactive) in [20].

In the case of `[N-]=[N+]=NCc1ccccc1C[C@]1(C(=O)N2CCCCC2)COC(c2ccc(OCCCO)cc2)=N1`, the composite z-score was 0.744 in experiment [1]; -0.159 in experiment [3]; -0.242 in experiment [4]; 0.375 in experiment [5]; 1.58 in experiment [6]; -0.44 in experiment [7]. Also, the composite z-score in [8] worked out at 1.24; in experiment [9], 0.0846; in [10], 0.984; in [11], 1.13; in experiment [12], 1.07; in experiment [13] it was 0.401. In addition, the composite z-score in [14] is 0.932; in experiment [15], 0.687; in experiment [16], 0.765; in experiment [18] it was -0.432; in experiment [19] it was 0.827. Further, in [2], the composite Z-score is -0.838 (inactive). In addition, the values for the z-score in experiment [17] and in [20] were 2.45 and -1.71 (inactive), respectively.

Regarding `C[C@]1(C(=O)O)c2ccccc2C(=O)N(Cc2cc(C(F)(F)F)cc(C(F)(F)F)c2)[C@H]1c1ccc(CO)cc1`, the composite z-score in experiment [1] was 0.514; in experiment [3], 0.0426; in experiment [4] it was -0.106; in experiment [5] it was 0.728; in experiment [6] it was 0.516; in experiment [7], -0.178. In addition, the composite z-score was 0.666 in [8]; -0.833 in [9]; 0.928 in [10]; -0.41 in experiment [11]; -0.129 in experiment [12]; 0.0797 in [13]. Further, the composite z-score in experiment [14] is 0.844; in [15] it was 0.82; in experiment [16], -0.354; in [18], 1.02; in [19], 0.861. Besides, in [2], the composite Z-score was 0.365 (inactive). For the same compound, the z-score was -0.401 in [17] and 1.01 (inactive) in experiment [20].

Regarding `COc1cc(Cc2cc3c(c(-c4ccccc4)n2)[Si](C(C)C)(C(C)C)OC3)cc(OC)c1OC`, the composite z-score was -1.25 in experiment [1]; -0.0682 in experiment [3]; -0.0028 in experiment [4]; 0.153 in [5]; -0.317 in [6]; -0.27 in experiment [7]. Further, the composite z-score is -1.26 in [8]; 0.296 in [9]; -0.264 in [10]; -0.753 in experiment [11]; -1.33 in experiment [12]; -0.517 in experiment [13]. The composite z-score was 0.107 in experiment [14]; 0.0972 in experiment [15]; 0.542 in [16]; -0.194 in experiment [18]; 0.712 in experiment [19]. Further, the composite Z-score in experiment [2] is 0.23 (inactive). Also, the z-score in experiment [17] was 0.489; in [20] it was -0.111 (inactive).

Values taken from PubChem BioAssay.
